Source: PubChem BioAssay (NCATS)
Inconclusive results are not listed. Activity calls are given as the source filed them. Calls follow the shape of the dose curve; as a rule, active = well fitted inhibition curve with a large enough effect; inconclusive = small, poorly fitted or top-dose-only effect; inactive = flat fitted curve, though single readings scatter. *1 amine or outer side, *2 acyl side, *3 side chain or, on linkers, in order; H or OH if unused. Where a SMILES comes first, the peptide text is derived from it. Bridges are numbered along the chain shown (N, C = ends). [ ]: non-standard residue; d: D form. The star is where a group is joined. ξ: configuration not given here. X10 = NC1=NCCC(C(N[*:1])C(=O)[*:2])N1; ΔAla(3-NHCONH2) = NC(=O)NC=C(N)C(=O)O; ξβ3hOrn = NCCCC(N)CC(=O)*; Dap = NC[CH](N)C(=O)O

assay: qHTS to identify inhibitors of the type 1 interferon - major histocompatibility complex class I in skeletal muscle: primary screen against the NCATS Pharmaceutical Collection (AID 1347407); details: human skeletal muscle cells, IFN-b-induced MHC-I HiBiT luminescence, 24 h; series mostly up to 45.9 µM; activity change, negative = inhibition: at the top concentration
Description: Assay Submitter (PI): Travis B. Kinder Ph.D. & James Inglese Ph.D.
Assay Development and Screening Technology Laboratory (ADST)
National Center for Advancing Translational Sciences (NCATS), Rockville, MD
National Institute of Health (NIH), Bethesda, Maryland
Idiopathic inflammatory myopathies, collectively referred to as myositis, are a group of rare autoimmune diseases characterized by skeletal muscle inflammation, weakness, and usually accompanied by systemic pathologies of the skin, lungs, or vasculature. Current immunosuppressive therapies and glucocorticoids are often not curative and are accompanied by harsh side effects, especially in children with juvenile myositis. We initiated a drug repurposing and development program to identify more targeted, less toxic therapeutics to treat myositis. Although its cause is not known, muscle from a subset of patients have an abundance of the inflammatory type 1 interferon (IFN) and a down-stream product major histocompatibility complex class I (MHC class I), which are both thought to contribute to damage and weakness. We conducted quantitative high throughput screening on 6,576 compounds (4,679 unique) through a series of cell-based assays to identify those that inhibit the IFN-stimulated expression of MHC class I in muscle precursor cells (myoblasts). The compound identification and evaluation strategy utilized a primary screen with reporter-tagged MHC class I in genome-engineered myoblasts, ATP content counter screen for viability, HLA-ABC immunofluorescence secondary screen, and HLA-B RT-qPCR tertiary screen.
The primary screen utilized CRISPR/Cas9 genome-engineering of immortalized human myoblasts, C25cl48, where a pro-luminescent reporter HiBit was fused to the C-terminus of endogenous MHC class I allele HLA-B*08:01 (HLA-B HiBit myoblasts). HiBit is an 11 amino acid fragment of NanoLuc luminescent reporter (Promega Corporation), and when complexed to the larger LgBit fragment, the reconstituted enzyme produces light in the presence of furimazine substrate (Schwinn et al., 2018). Briefly, HLA-B HiBit myoblasts were plated into 1536-well plates, treated with 4.0 ng/ml human IFN-beta and 2,816 compounds from the NCATS Pharmaceutical Collection (NPC) that contains all drugs approved in the US, EU, and Japan (Huang et al., 2011) in an 8-point, 1:5 titration with a high final concentration of 46 uM. After 24 hrs of treatment, cells were assayed by Nano-Glo HiBiT Lytic Detection System (Promega) and luminescence measured by a ViewLux 1430 Ultra HTS (Perkin Elmer).
Huang R, Southall N, Wang Y, Yasgar A, Shinn P, Jadhav A, Nguyen D-T, Austin CP. 2011. The NCGC pharmaceutical collection: a comprehensive resource of clinically approved drugs enabling repurposing and chemical genomics. Sci Transl Med 3:80ps16. doi:10.1126/scitranslmed.3001862
Schwinn MK, Machleidt T, Zimmerman K, Eggers CT, Dixon AS, Hurst R, Hall MP, Encell LP, Binkowski BF, Wood K V. 2018. CRISPR-Mediated Tagging of Endogenous Proteins with a Luminescent Peptide. ACS Chem Biol 13:467-474. doi:10.1021/acschembio.7b00549
PROTOCOL TABLE (as described by Inglese et al., 2007)
SEQUENCE No. (e.g., 1, 2, 3, etc.); […] (e.g., Cells, Incubation, Reagent, etc.); VALUE; DESCRIPTION
1a; Cells; 5 uL; Use a Multidrop Combi (Thermo Scientific) to seed 350 cells/well into nine Greiner 1536 well white/solid bottom, high base, TC plates in 5 ul/well of iHSKM growth medium (GM) without dexamethasone into columns 1+2. Add metal lids with gas-exchange holes
1b; Cells; 5 uL; Use a Multidrop Combi (Thermo Scientific) to seed 350 cells/well into nine Greiner 1536 well white/solid bottom, high base, TC plates in 5 ul/well of iHSKM GM without dexamethasone + 4 ng/ml IFN-b into columns 3 - 48. Add metal lids with gas-exchange holes
2; Incubate; 1 hr; Incubate at 37 C, 5% CO2, 95% RH
[…]
% is scaled to controls: 0 for no effect and ±100 for the full control effect; potency is read from the fitted curve at half-maximal effect.

Row | Compound | activity change, negative = inhibition | Potency
1 | Nc1c[n+](N2CCOCC2)no1 | -6.99% (inactive) | 
2 | CO/N=C(\C(=O)O)c1csc(NC(=O)CCl)n1 | 16.4% (inactive) | 
3 | C[N+](C)(CCOc1ccccc1)Cc1cccs1 | -13.9% (inactive) | 
4 | O=C(OCC(COC(=O)c1cccnc1)(COC(=O)c1cccnc1)COC(=O)c1cccnc1)c1cccnc1 | -2.43% (inactive) | 
5 | O=C1Cc2cc(Cl)ccc2N1 | 11.1% (inactive) | 
6 | CC(C)(C)C1CCC(CC2=C(O)c3ccccc3C(=O)C2=O)CC1 (stereo not given) | 5.03% (inactive) | 
7 | O=[N+]([O-])c1nccn1CO[C@@H](CO)[C@H](O)CO | -12.5% (inactive) | 
8 | Oc1ccc(CCNCCCCCCNCCc2ccccc2)cc1O | -5.31% (inactive) | 
9 | CC(=O)O[C@@H]1CC2C3CCc4cc(OC(=O)c5ccccc5)ccc4C3CCC2(C)[C@H]1OC(C)=O (stereo not given in full) | -15.4% (inactive) | 
10 | CCCCN(CCN(CCCC)C(=O)N1CCOCC1)C(=O)N1CCOCC1 | -16.3% (inactive) | 
11 | Nc1c(I)cc(I)c(C(=O)N(CCC(=O)O)c2ccccc2)c1I | -3.41% (inactive) | 
12 | CC(=O)N1CCN(c2ccc(O)cc2)CC1 | 0.587% (inactive) | 
13 | CO[C@@H]1[C@@H](OC)[C@H](C)[C@@](O)(CC(=O)O)O[C@H]1[C@H](C)[C@H]1O[C@@]2(CC[C@@](C)([C@H]3CC[C@@](C)([C@@H]4O[C@@H]([C@H]5O[C@](C)(O)[C@H](C)C[C@@H]5C)C[C@@H]4OC4C[C@H](OC)[C@@H](OC)[C@H](C)O4)O3)O2)C[C@H](O)[C@H]1C (stereo not given in full) | 0.78% (inactive) | 
14 | Nc1ccc2c(c1)CN1C(=O)c3ccccc3C1=N2 | -7.35% [at 19 µM] (inactive) | 
15 | NC(=O)C1(N2CCCCC2)CCN(CCCN2c3ccccc3CCc3ccc(Cl)cc32)CC1 |  | 23.6 µM (active)
16 | CC(NN)c1ccccc1 (stereo not given) | -4.69% [at 19 µM] (inactive) | 
17 | O=C(O)Cn1c(=O)n(Cc2ccc(Br)cc2F)c(=O)c2ccc(Cl)cc21 | -6.52% (inactive) | 
18 | CCOc1ccccc1OCC1CNCCO1 (stereo not given) | 0.0006% (inactive) | 
19 | O=C(CCC1CCN(Cc2ccccc2)CC1)c1ccc2c(c1)NCCCC2 | -4.5% (inactive) | 
20 | CCCCCC[C@@H](CCC)C(=O)O | 0.12% (inactive) | 

Row | Compound | activity change, negative = inhibition | Potency
21 | CC(CCc1ccc2c(c1)OCO2)NN (stereo not given) | 9.95% (inactive) | 
22 | CCN(CC)CC(=O)Oc1ccc(NC(C)=O)cc1 | -1.84% (inactive) | 
23 | Cc1ccc(-c2ccccc2C#N)cc1 | -5.25% (inactive) | 
24 | COCCc1ccc(OCC2CO2)cc1 (stereo not given) | -7.41% (inactive) | 
25 | C=C(C)C(=O)OCC(O)CO (stereo not given) | -15.6% (inactive) | 
26 | Cc1nc([N+](=O)[O-])cn1-c1ccc([N+](=O)[O-])cc1 | 0.217% (inactive) | 
27 | O=C(O)c1ccccc1S | 0.401% (inactive) | 
28 | c1ccc2occc2c1 | 4.52% [at 92.2 µM] (inactive) | 
29 | CNC[C@H](O)[C@@H](O)[C@H](O)[C@H](O)CO | -0.198% (inactive) | 
30 | CC(=O)OCC(=O)Nc1cc(C#N)cc(NC(=O)COC(C)=O)c1Cl | -8.55% (inactive) | 
31 | NS(=O)(=O)c1cc2c(cc1Cl)CN(C1CCCCC1)C2=O | 0.598% (inactive) | 
32 | Fc1ccc(C(c2ccc(F)cc2)N2CCNCC2)cc1 | -1.61% (inactive) | 
33 | O=C1c2ccccc2CCc2ccccc21 | 5.99% (inactive) | 
34 | CCCCCCOC(=O)NC(=N)c1ccc(NCc2nc3cc(C(=O)N(CCC(=O)OCC)c4ccccn4)ccc3n2C)cc1 | 7.68% (inactive) | 
35 | O=C1NC(c2ccccc2)(c2ccccc2)C(=O)N1COP(=O)(O)O | -2.51% (inactive) | 
36 | COc1cc(C(=O)OC(COCCC(C)C)CN2CCOCC2)cc(OC)c1OC (stereo not given) | -16% (inactive) | 
37 | Nc1ncnc2c1ncn2Cc1c(F)cccc1Cl | -1.79% (inactive) | 
38 | CCOC(=O)c1ccc(NC(=O)CN2CCCCC2)cc1 | 2.13% (inactive) | 
39 | NCCCC(N)CC(=O)NCC1NC(=O)C(CO)NC(=O)C(N)CNC(=O)C(C2CCN=C(N)N2)NC(=O)C(=CNC(N)=O)NC1=O (stereo not drawn) (H-[Dap]S[Dap](ξβ3hOrn)[ΔAla(3-NHCONH2)][X10]; lactam 1-C; configuration not given here) | -9.07% [at 0.727 µM] (inactive) | 
40 | CCC(=O)Oc1ccc2c(c1)CC[C@@H]1[C@@H]2CC[C@@]2(C)[C@H]1C[C@@H](OC(=O)CC)[C@@H]2OC(=O)CC | -8.82% (inactive) | 
